Measured values published in PubChem BioAssay.
The source made the active and inactive calls.

Experiments:
[1] = system: Plasmodium falciparum Sir2 (PF13_0152, Sir2A); assay: pfSir2 binders on small-molecule microarrays, primary screen, biochemical, small-molecule microarray, 635 nm fluorescence (AID 1098); conditions: small-molecule microarray binding, fluorescence 635 nm; higher = more signal;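 note: score merges spot fluorescence intensity with its signal-to-noise ratio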
[2] = small-molecule microarray binders of probe aDKK1, primary screen, biochemical, biotinylated probe, 635/667 nm fluorescence (AID 1099); conditions: higher = more signal;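 note: score merges 667nm spot fluorescence with signal to noise across triplicate slides; reference of the scale not given here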
[3] = small-molecule microarray binders of probe aCHRDL2, primary screen, biochemical, biotinylated probe, 635/667 nm fluorescence (AID 1100); conditions: higher = more signal
[4] = splicing luciferase reporter signal modulators, primary screen, spliceosome inhibition project, cell-based, HEK293, splice +/- reporter (AID 1101); conditions: luminescence, 24 h, higher = more signal, called active from +8 up or from −8 down;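 note: HEK293 cells carrying a splicing-competent luciferase reporter gene; test concentration not given here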
[5] = biological target: Fibroblast growth factor 10 (Homo sapiens) (UniProt O15520); assay: FGF10 binders on small-molecule microarrays, primary screen, biochemical, small-molecule microarray, 635 nm fluorescence (AID 1102); conditions: FGF10 binding, fluorescence 635 nm, higher = more signal
[6] = system: glycogen synthase kinase-3 (GSK3A per assay name; protocol says GSK3B); assay: GSK3 binders on small-molecule microarrays, primary screen, biochemical, small-molecule microarray, 635 nm fluorescence, GSK3A (AID 1103); conditions: small-molecule microarray binding, fluorescence 635 nm; higher = more signal; note: the record names both GSK3A and GSK3B
[7] = biological target: Epidermal growth factor receptor (Homo sapiens) (UniProt P00533); assay: EGFR binders on small-molecule microarrays, primary screen, biochemical, small-molecule microarray, 635 nm fluorescence (AID 1104); conditions: EGFR binding, higher = more signal;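 note: score merges 667 nm emission intensity with spot signal to noise over triplicate slides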
[8] = biological target: Follistatin-related protein 3 (Homo sapiens) (UniProt O95633); assay: FSTL3 binders on small-molecule microarrays, primary screen, biochemical, small-molecule microarray, 635 nm fluorescence (AID 1105); conditions: FSTL3 binding, higher = more signal;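 note: score merges emission near 667 nm and signal to noise per printed spot across three slides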
[9] = biological target: Dickkopf-related protein 1 (Homo sapiens) (UniProt O94907); assay: DKK1 binders on small-molecule microarrays, primary screen, biochemical, small-molecule microarray, 635 nm fluorescence scan (AID 1106); conditions: DKK1 binding, higher = more signal;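 note: score merges emission near 667 nm with signal to noise over three replicate slides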
[10] = system: Inhibin beta A chain (activin A); assay: INHBA (activin A) binders on microarrays, primary screen, biochemical, small-molecule microarray, 635 nm fluorescence scan (AID 1107); conditions: small-molecule microarray binding, higher = more signal;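 note: mouse activin A protein probed at 4.33 µg/mL on printed slides; score merges bound-protein fluorescence near 667 nm with spot signal-to-noise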

Chain of Epidermal growth factor receptor (Homo sapiens) (P00533 whole entry, looked up): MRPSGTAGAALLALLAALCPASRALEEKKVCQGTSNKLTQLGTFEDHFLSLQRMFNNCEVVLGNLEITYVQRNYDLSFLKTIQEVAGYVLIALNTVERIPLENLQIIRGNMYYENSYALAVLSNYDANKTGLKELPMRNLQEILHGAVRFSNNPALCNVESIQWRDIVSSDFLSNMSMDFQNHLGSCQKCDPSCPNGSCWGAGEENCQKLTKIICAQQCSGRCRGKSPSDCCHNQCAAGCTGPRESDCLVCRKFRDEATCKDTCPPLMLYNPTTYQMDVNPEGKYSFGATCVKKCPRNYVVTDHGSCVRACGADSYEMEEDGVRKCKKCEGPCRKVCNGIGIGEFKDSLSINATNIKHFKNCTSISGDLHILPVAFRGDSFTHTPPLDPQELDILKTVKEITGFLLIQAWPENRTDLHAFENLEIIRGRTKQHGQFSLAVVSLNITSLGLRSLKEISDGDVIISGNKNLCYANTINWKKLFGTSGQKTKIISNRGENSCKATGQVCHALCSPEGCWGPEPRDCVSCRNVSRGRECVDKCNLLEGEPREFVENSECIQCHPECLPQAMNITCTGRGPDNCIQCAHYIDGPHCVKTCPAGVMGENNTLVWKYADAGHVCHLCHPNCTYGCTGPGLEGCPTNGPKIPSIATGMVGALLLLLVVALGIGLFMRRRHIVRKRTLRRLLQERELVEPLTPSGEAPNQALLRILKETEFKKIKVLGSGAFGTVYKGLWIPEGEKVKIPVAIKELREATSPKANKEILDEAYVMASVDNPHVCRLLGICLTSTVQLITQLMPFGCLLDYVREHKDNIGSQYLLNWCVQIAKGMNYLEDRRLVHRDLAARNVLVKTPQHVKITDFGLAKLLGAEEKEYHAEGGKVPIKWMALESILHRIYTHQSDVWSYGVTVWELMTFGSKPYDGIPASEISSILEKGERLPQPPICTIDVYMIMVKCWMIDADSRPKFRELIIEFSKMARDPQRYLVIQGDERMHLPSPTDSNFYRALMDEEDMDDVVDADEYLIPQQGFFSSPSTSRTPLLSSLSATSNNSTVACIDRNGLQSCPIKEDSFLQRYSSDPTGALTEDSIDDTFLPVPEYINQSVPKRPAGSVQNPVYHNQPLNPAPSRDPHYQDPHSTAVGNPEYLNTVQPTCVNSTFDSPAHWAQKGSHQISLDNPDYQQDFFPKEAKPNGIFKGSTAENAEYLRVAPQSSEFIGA
Chain of Dickkopf-related protein 1 (Homo sapiens) (O94907 whole entry, looked up): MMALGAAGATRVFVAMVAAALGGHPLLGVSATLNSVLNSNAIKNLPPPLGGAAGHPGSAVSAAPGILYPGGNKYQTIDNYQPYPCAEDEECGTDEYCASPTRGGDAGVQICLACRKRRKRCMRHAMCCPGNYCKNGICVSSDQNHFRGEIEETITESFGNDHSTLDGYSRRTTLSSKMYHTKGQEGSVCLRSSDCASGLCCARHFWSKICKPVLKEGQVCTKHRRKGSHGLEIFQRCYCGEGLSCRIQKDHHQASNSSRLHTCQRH
Chain of Follistatin-related protein 3 (Homo sapiens) (O95633 whole entry, looked up): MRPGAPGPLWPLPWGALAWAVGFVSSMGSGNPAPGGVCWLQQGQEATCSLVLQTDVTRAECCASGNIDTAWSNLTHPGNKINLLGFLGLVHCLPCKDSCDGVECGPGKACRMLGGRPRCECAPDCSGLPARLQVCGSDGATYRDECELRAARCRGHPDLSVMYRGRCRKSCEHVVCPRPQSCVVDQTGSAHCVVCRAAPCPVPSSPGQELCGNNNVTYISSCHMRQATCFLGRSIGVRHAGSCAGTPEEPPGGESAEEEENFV
Chain of Fibroblast growth factor 10 (Homo sapiens) (O15520 whole entry, looked up): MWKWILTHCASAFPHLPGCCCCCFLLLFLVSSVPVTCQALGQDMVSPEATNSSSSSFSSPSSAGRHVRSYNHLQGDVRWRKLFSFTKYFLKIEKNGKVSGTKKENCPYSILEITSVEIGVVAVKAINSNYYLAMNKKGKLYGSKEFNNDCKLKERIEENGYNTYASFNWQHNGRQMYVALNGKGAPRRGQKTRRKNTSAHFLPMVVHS

Row | SMILES | composite z-score [1] | composite z-score [2] | composite z-score [3] | z-score [4] | composite z-score [5] | composite z-score [6] | composite z-score [7] | composite z-score [8] | composite z-score [9] | composite z-score [10]
1 | COCCCNC(=O)[C@]1(CCC(=O)OC(C)(C)C)N=C(c2ccc(OCCCO)cc2)O[C@@H]1c1ccccc1N=[N+]=[N-] | 1.31 | 0.314 | 0.999 | -1.14 (inactive) | 1.29 | 1.33 | 0.287 | 1.06 | 0.0998 | 0.772
2 | CC(C)(C)OC(=O)CC[C@]1(C(N)=O)COC(c2ccc(OCCCO)cc2)=N1 | 0.755 | 1.59 | 1.38 | -0.337 (inactive) | 1.34 | 0.977 | -0.395 | 0.278 | -0.385 | 0.976
3 | C=CC[C@@H]1C=C[C@H](ON=C[C@@H](OC)[C@H](C)C=CCC(=O)OC)[C@@H](CO)O1 | -0.433 | -0.0759 | -0.615 | 0.653 (inactive) | 0.423 | 0.306 | -0.0453 | 0.343 | 0.17 | 0.496
4 | CCc1cc2c(nc1CC)CCN(CCC(C)=NOC(C)CN1CCCc3nc(C)c(C)cc31)C2 (stereo not given) | 1.05 | 0.612 | -0.242 | 0.211 (inactive) | 1.04 | 1.06 | 1.16 | 1.32 | 1.03 | 1.59
5 | COc1ccccc1CN1C(=O)c2ccccc2[C@@H](C(=O)NCC(F)(F)F)[C@@H]1c1ccc(CO)cc1 | 1.68 | -0.139 | 0.245 | -0.14 (inactive) | 0.956 | 0.715 | 0.0304 | 0.941 | 0.0666 | 0.218
6 | C[C@H](c1ccccc1)N1C(=O)[C@H]2[C@@H]3C(=CC[C@H]2C1=O)C(=O)[C@H]1O[C@H]1[C@H]3O | 0.816 | -0.191 | -0.559 | 4.45 (inactive) | 0.388 | 0.359 | 0.626 | 0.359 | 0.87 | 0.527
7 | COc1ccc(COC(=O)NN=C2C[C@@H](O)[C@@H](O)[C@@H]3[C@@H]4C(=O)N(Cc5ccc6c(c5)OCO6)C(=O)[C@@H]4CC[C@@H]23)cc1 | -0.454 | 0.911 | 1.39 | -1.36 (inactive) | -0.0715 | -0.52 | -0.451 | -0.226 | -0.539 | 0.556
8 | COC(=O)[C@@]1(Cc2ccc(OC)cc2)[C@H]2c3cc(C(=O)N4CCCC4)n(Cc4cc(F)c(F)c(F)c4)c3C[C@H]2CN1C(=O)c1ccccc1 | 1.08 | 2.47 | 1.59 | -1.28 (inactive) | 1.15 | 1.3 | 1.12 | 1.32 | -0.279 | 0.835
9 | CO[C@@H]1COC(=O)CC=C[C@@H](C)[C@H](OC)COC(=O)[C@H](COCc2ccccc2)NC(=O)CC=C[C@H]1C | 1.56 | -0.516 | -1.15 | 0.0688 (inactive) | 0.303 | -0.112 | 0.461 | 0.689 | 0.444 | 1.87
10 | c1ccc(C2NCCc3c2[nH]c2ccccc32)cc1 (stereo not given) | -0.214 | -0.227 | 0.412 | -0.231 (inactive) | 0.269 | -0.704 | 0.112 | -0.142 | 0.0559 | 0.586
11 | CCOC(=O)CCN1C(=O)[C@H]2[C@H]3[C@H](O)[C@H](O)CC(=O)[C@H]3CC[C@H]2C1=O | -0.0527 | -0.202 | -0.723 | -1.11 (inactive) | 0.685 | 0.765 | 0.4 | 0.565 | 0.745 | -0.0903
12 | CC(C)[Si]1(C(C)C)O[C@@H](c2ccccc2)c2cc(C3CC3)nc(-c3ccccc3)c21 | -0.792 | -0.276 | -0.0652 | -0.613 (inactive) | -0.0733 | -0.248 | -0.337 | -0.349 | -0.568 | -1.07
13 | O=C1[C@H]2[C@H]3[C@H](O)[C@H](O)CC(=NOCc4ccccc4)[C@H]3CC[C@H]2C(=O)N1c1cccc(Oc2ccccc2)c1 | 0.669 | -0.421 | -0.469 | 0.639 (inactive) | 0.787 | 0.596 | 0.349 | 0.911 | 0.487 | -0.0134
14 | COc1ccc(O[C@H]2C=C[C@@H](c3ccccc3)O[C@@H]2COC(=O)CCC(C)=NO[C@@H](C)c2cc(-c3c(C)cc(C)cc3C)no2)cc1 | -0.0775 | -0.344 | 0.268 | -0.398 (inactive) | -1.05 | -2.04 | -0.747 | -1.39 | -0.872 | 0.934
15 | CCOC(=O)CCN1C(=O)[C@H]2[C@H]3[C@H](O)C=CC(=O)[C@@H]3CC[C@H]2C1=O | 0.0705 | -0.222 | -0.437 | -0.173 (inactive) | 0.605 | 0.323 | 0.678 | 0.518 | 0.541 | -0.0901
16 | COC(=O)CC=C[C@H](C)[C@H](CO)NS(=O)(=O)c1ccc(C)cc1 | 0.227 | -0.397 | -0.707 | 0.636 (inactive) | 0.62 | 0.252 | 0.573 | 0.48 | 0.987 | -0.273
17 | CC(C)CON=C1C[C@@H](O)[C@@H](O)[C@@H]2[C@@H]3C(=O)N(Cc4ccccc4)C(=O)[C@@H]3CC[C@@H]12 | -0.511 | -0.278 | -0.737 | -0.28 (inactive) | 0.5 | 0.649 | 0.571 | 0.617 | 0.836 | -0.269

Row | SMILES | composite z-score [1] | composite z-score [2] | composite z-score [3] | z-score [4] | composite z-score [5] | composite z-score [6] | composite z-score [7] | composite z-score [8] | composite z-score [9] | composite z-score [10]
18 | O=C1O[C@@H](c2ccccc2)[C@@H](c2ccccc2)N2[C@@H](c3ccc(O)cc3)[C@]3(C(=O)Nc4ccccc43)[C@@H](C(=O)O)[C@H]12 | 1.1 | 0.74 | 0.91 | 0.451 (inactive) | -0.0962 | 0.536 | -0.111 | -0.0238 | -0.465 | 0.385
19 | CC(C)(C)N1CC=CC23O[C@@H]4C=CCCOC(=O)C4[C@H]2C(=O)N(CCCCCO)[C@@H]3C1=O (stereo not given in full) | 1.87 | -0.399 | 0.0199 | 0.164 (inactive) | -0.0123 | 0.126 | -0.0688 | -0.361 | -0.236 | 0.773
20 | CCOC(=O)[C@H](Cc1ccccc1)NC(=O)CCC1CC(OC(=O)NCc2ccc3c(c2)OCO3)CC2(CCCC(COC(=O)NCC3CCCCC3)O2)O1 (stereo not given in full) | 0.599 | -0.151 | -0.5 | -0.481 (inactive) | 0.802 | 1.27 | 0.44 | 1.05 | 0.655 | -0.0031
21 | COC(=O)C1(C)C=C2C(=C(c3ccccc3)C(=O)C2C)CN1 (stereo not given) | 0.537 | 1.14 | 1.22 | 1.21 (inactive) | -0.174 | -0.824 | -0.709 | -1.29 | -1.16 | 1.45
22 | O=C1[C@H]2[C@H]3[C@H](O)[C@H](O)CC(=NOC[C@@H](O)COCc4ccco4)[C@H]3CC[C@H]2C(=O)N1C1CCCCC1 | 0.508 | -0.565 | -1.6 | -1.13 (inactive) | 0.0351 | 1.16 | 0.623 | 0.499 | 0.942 | 1.31
23 | CCCNC(=O)[C@@H]1c2ccccc2C(=O)N(Cc2ccccc2Cl)[C@H]1c1ccc(CO)cc1 | 1.67 | 0.989 | 0.846 | -0.493 (inactive) | 0.619 | 1.28 | 0.192 | 1.34 | 0.649 | 0.341
24 | C[C@@H]1C=CCC(=O)OC[C@H](C)C(=O)OC[C@H]2O[C@H]1C=C[C@H]2O | 0.128 | -0.439 | -0.833 | 1.17 (inactive) | 0.678 | 0.387 | 0.339 | 0.808 | 0.545 | -0.181
25 | CCOC(=O)NN=C1C[C@@H](O)[C@@H](O)[C@@H]2[C@@H]3C(=O)N(C4CCCCC4)C(=O)[C@@H]3CC[C@@H]12 | 0.104 | -0.192 | -0.499 | 1.06 (inactive) | 0.534 | 0.132 | 0.34 | 0.297 | 0.476 | 0.212
26 | COC(=O)[C@]1(CO)N=C(c2ccc(OCCCO)cc2)O[C@@H]1c1ccccc1N=[N+]=[N-] | 0.428 | 0.341 | 0.194 | -0.121 (inactive) | 1.36 | 0.521 | 0.384 | 0.393 | 0.356 | 0.653
27 | [N-]=[N+]=NCc1ccccc1[C@@H]1OC(c2ccc(OCCCO)cc2)=N[C@]1(Cc1ccccc1)C(=O)N1CCOCC1 | 1.57 | 1.2 | 0.798 | -0.962 (inactive) | 1 | 1.29 | 0.0588 | 0.589 | 0.315 | 0.182
28 | CCOC(=O)[C@H](CC(C)C)NC(=O)CCC1CC(OC(=O)NCCc2ccc(F)cc2)CC2(CCCC(COC(=O)NCc3ccccc3)O2)O1 (stereo not given in full) | 0.859 | -0.273 | -0.29 | -1.19 (inactive) | 1.39 | 0.808 | 0.907 | 1.01 | 0.89 | -0.198
29 | CO[C@@H]1COC(=O)CCC[C@@H](C)[C@H](OC)COC(=O)[C@H](Cc2ccccc2)NC(=O)CC=C[C@H]1C | 0.637 | -0.485 | -0.497 | -0.491 (inactive) | -0.974 | -0.999 | 0.231 | 0.507 | 0.915 | 1.6
30 | CC(CCN1CCc2nc(-c3ccccc3)c(-c3ccccc3)cc2C1)=NOC(C)CN1CCCCc2nc(C)c(C)cc21 (stereo not given) | 0.646 | -0.0421 | 0.318 | -0.0114 (inactive) | 0.593 | 0.746 | 0.964 | 0.609 | 0.77 | 1.15
31 | COC(=O)[C@@]1(Cc2ccc(F)cc2)[C@H]2c3cc(C(=O)N(C)C)n(Cc4ccc(OC)c(OC)c4)c3C[C@H]2CN1C(=O)c1ccccc1 | -0.236 | 1.08 | 0.43 | -3.2 (inactive) | 0.495 | -1.21 | 0.278 | -0.32 | -0.686 | 0.939
32 | O=C1[C@H]2[C@H]3[C@H](O)[C@H](O)CC(=NOCc4ccccc4)[C@@H]3CC[C@H]2C(=O)N1Cc1ccccc1 | -0.935 | -0.206 | -0.571 | -0.491 (inactive) | 0.43 | 0.75 | 0.453 | 0.58 | 0.544 | -0.359
33 | CN(C)C(=O)[C@@]1(Cc2ccccc2)N=C(c2ccc(OCCCO)cc2)O[C@H]1c1ccccc1CN=[N+]=[N-] | 1.2 | 1.44 | 1.35 | 0.32 (inactive) | 1.47 | 0.777 | -0.194 | 0.732 | 0.0591 | 0.784
